Compounds with a hit are over-represented: about 4.6% of the library has one in this group of screens.
Mdm2-MdmX inh = inhibitors of human Mdm2-MdmX association, primary screen, cell-based, luminescence, split luciferase, SaOS-2, uHTS. AID 485346, 2010. actives 3% (n = 330,000). SaOS-2 split-luciferase Mdm2/MdmX complementation. inhibition, % at 8 µM. Protein Mdm4 (Homo sapiens) + E3 ubiquitin-protein ligase Mdm2 (Homo sapiens), …;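 active = inhibition of at least 50% at 8 µM in the primary screen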
ABHD5-PLIN5 inh = ABHD5-PLIN5 interaction inhibitors, primary screen, cell lysate, split luciferase complementation, luminescence; Perilipin-5 (Homo sapiens) + 1-acylglycerol-3-phosphate O-acyltransferase ABHD5 (Homo …; Split G. princeps luciferase complementation, 4 h; inhibition, % at 4 µM; actives 0.78% (n = 360,000); AID 602281, 2012;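 active = inhibition above the mean inhibition across every tested compound plus 3 SD, cut at about 22% in these data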
HIF-2a block = HIF-2a reporter inhibitors, primary screen, luminescence, 786-0 RCC cells | 786-0 RCC cells HIF-2a reporter, luciferase luminescence, overnight | inhibition, % at 18.8 µM | actives 0.72% (n = 360,000) | AID 624352, 2012;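 active = inhibition of the luminescence signal of 40% or more relative to plate controls, in a single-dose primary screen at 18.75 µM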
Peg3 prom inh-1 = Peg3 promoter-driven luciferase inhibitors, primary screen, cell-based, HeLa, luciferase luminescence; HeLa PEG-Prom luciferase reporter, overnight; inhibition, % at 20 µM; actives 1.7% (n = 360,000);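 active = inhibition of at least 50% at 20 µM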
KKLEB tox = cytotoxicity in KKLEB CF airway cells, primary screen, cytotoxicity control for CF NF-kB inhibitor project, cell-based, uHTS, fluorescence assay plates. KKLEB CF airway cells viability, ATPlite luminescence, overnight; active compounds read low; cells stimulated with P. aeruginosa culture filtrate. activity change (cytotoxicity), % at 5 µM. actives 0.36% (n = 360,000). AID 602141, 2011;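 active = corrected activity change at or below -50% at 5 µM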
CF NFkB inh = inhibitors of PAF-induced NF-kB signaling, primary screen, cell-based, GFP fluorescence, uHTS. actives 0.86% (n = 360,000). inhibition, % at 5 µM. KKLEB NF-kB-GFP reporter, GFP fluorescence overnight;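 active = at least 50% inhibition at 5 µM, scaled per plate between neutral and stimulator controls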;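 note: PAF is a Pseudomonas aeruginosa culture filtrate used as stimulus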
Mdm2 MdmX conf = Mdm2-MdmX complex disruptors, retested hits, confirmation, luminescence, single concentration. shares compounds with Mdm2-MdmX inh. Mdm2-MdmX binding, luminescent assay. inhibition, % at 8 µM. actives 55% (n = 10,000); in the data active = inhibition above about 40%
Full FLuc ctr = full-length luciferase signal inhibition, confirmation, counter-screen for Mdm2/MdmX interaction inhibitor project, cell-based, single concentration, SaOS-2; SaOS-2 full-length luciferase counterscreen, luminescence; actives 77% (n = 6,200); shares compounds with Mdm2-MdmX inh; AID 504607, 2011; inhibition, % at 8 µM;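 active = mean inhibition at 8 µM reaching about 37%, which flags the compound as non-specific, limit read from the data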;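 note: p53-null SaOS-2 cells with luciferase driven by a doxycycline-inducible promoter; compound on cells about two nights before reading with doxycycline added after day one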
Peg3 prom inh-2 = Peg3 promoter reporter inhibitors, retest, confirmation, cell-based, HeLa, luciferase reporter, single concentration; HeLa PEG-Prom luciferase reporter, luminescence, overnight; shares compounds with Peg3 prom inh-1; actives 84% (n = 1,300); inhibition, % at 20 µM;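 active = at 20 µM dose, 40% or more inhibition averaged across four replicates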
A number is an active result; - = inactive; . = no result shown.

SMILES | Mdm2-MdmX inh | ABHD5-PLIN5 inh | HIF-2a block | Peg3 prom inh-1 | KKLEB tox | CF NFkB inh | Mdm2 MdmX conf | Full FLuc ctr | Peg3 prom inh-2
O=C1CCCc2nc(N3CCN(C(=O)c4ccco4)CC3)ncc21 | - | - | - | - | - | - | . | . | .
Cc1cc(NC(c2cccnc2)c2ccc3cccnc3c2O)no1 (configuration not stated) | 74.0 | - | - | 73.1 | - | - | 68.2 | 40.3 | 69.4
CCN1C[C@@H]2[C@@H]3C(=O)N(Cc4ccccc4)C(=O)[C@@H]3[C@](C)(C1=O)N2C(=O)c1ccc(Cl)cc1 | . | - | - | - | - | - | . | . | .
Oc1cccc(C(Nc2nccs2)c2ccc3cccnc3c2O)c1 (configuration not stated) | 77.0 | - | - | 55.7 | - | - | 81.2 | - | 85.5
CCc1ccc(/C=C/C(=O)C2C(=O)c3ccccc3C2=O)cc1 | - | - | - | - | - | - | . | . | .
Cc1nc(Cn2c3ccc(NC(=S)NC4CCCCC4)cc3c(=O)n2C)cs1 | . | - | - | - | - | - | . | . | .
O=C(Nc1nc2cc3c(cc2s1)OCCO3)C1=COCCO1 | 87.2 | - | 79.5 | 97.1 | -56.0 | - | 83.4 | 39.3 | 82.5
O=C(CNS(=O)(=O)c1ccccc1)N1CCc2ccccc2C1 | - | - | - | - | - | - | . | . | .
CCOc1ccc(NC(=O)c2ccc(OC)cc2)cc1 | - | - | - | - | - | - | . | . | .
Cc1c(C)c2ccc(OCC(=O)Nc3ccccn3)c(C)c2oc1=O | 88.0 | - | 77.6 | 93.4 | -90.5 | - | 90.5 | 52.1 | 84.4
CCOC(=O)c1c(C)[nH]c(C(=O)OCC(=O)Nc2sccc2C(N)=O)c1C | 56.3 | - | - | 70.3 | - | - | 59.2 | 65.7 | 73.3
O=C(CCN1C(=O)/C(=C/c2cccs2)SC1=S)N1CCCCC1 | 68.1 | - | - | 112.1 | - | - | 52.0 | 45.0 | 91.6
O=C(/C=C/c1cccc([N+](=O)[O-])c1)Nc1cccc(NC(=O)c2ccco2)c1 | - | - | - | - | - | - | . | . | .
Cc1ccc(C2(CCNCc3ccc(N(C)C)cc3)CCOC(C(C)C)C2)cc1 (configuration not stated) | 92.5 | - | - | 56.3 | - | - | - | . | 62.9
O=C(CNC(=O)C(c1ccccc1)c1ccccc1)N/N=C/c1ccc(O)cc1O | 69.6 | - | - | 51.4 | - | - | 77.4 | 37.9 | 65.2
Cc1ccc(Cc2c(C3CCCCC3)nc3c4ccccc4ccn23)cc1 | . | - | - | - | - | - | . | . | .
COc1ccc(-n2nc(C(=O)NCC(=O)Nc3cccc(Cl)c3)c3ccccc3c2=O)cc1 | - | - | - | - | - | - | . | . | .
Cc1cccc(-n2ncc3c2CCCC3NC(=O)c2ccncc2)c1C (configuration not stated) | . | - | - | - | - | - | . | . | .
COc1ccccc1NS(=O)(=O)c1cccc(C(=O)NCC(c2cccs2)N(C)C)c1 (configuration not stated) | . | - | - | - | - | - | . | . | .
C=CCC[C@@H](Cc1ccc(F)cc1)C(=O)OC[C@@H](Cc1c[nH]c2ccccc12)NC(=O)[C@H](CC=C)CC(=O)N[C@H](CO)Cc1ccccc1 | 75.8 | - | - | 51.7 | - | - | - | . | -
C=CCN=C1NN=C(c2cc(C)n(CC=C)c2C)CS1 | 86.8 | - | 58.1 | 74.2 | - | - | 89.0 | 50.1 | 82.2
COC(=O)c1c(NC(=O)Cc2ccccc2)sc2c1CCN(C(C)C)C2 | - | - | - | - | - | - | . | . | .
COc1cc(/C=C2\SC(=S)N(CCC(=O)N3CCCCC3)C2=O)cc(OC)c1OC | 68.2 | - | - | 67.8 | - | - | 43.0 | 62.9 | 47.1
OCCCn1c(C2CCCN2c2nc(-c3ccc(F)cc3)cs2)nc2cc(Cl)c(N3CCCCC3)cc21 (configuration not stated) | 63.2 | - | - | 56.4 | - | - | - | . | -

From PubChem
